Assay outcomes as filed in PubChem.
Sampled rows, rich in hits. Any-hit rate of the full collection: about 22%.
CYP2C19 inhib – blockers of cytochrome P450 2C19 activity – biochemical, luminescence, ADME assay, primary screen; AID 778, 2007; P33261; 96,000 tested, 21% active; CYP2C19 Supersomes, luciferin-H EGE luminescence, 30 min; inhibition, % at 5 µM;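 active = CYP2C19 inhibition above a set limit at 5 µM in the primary screen, cut at about 50% in these data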;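 also: plate controls were negative control wells for no effect and 2.5 mM tranylcypromine positive control for full effect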
Measles CPE – compounds protecting cells from measles virus cytopathic effect, primary screen, measles RdRp inhibitor project, single point, MLSMR library, absorbance. Measles virus-infected cells, CPE protection. protection (pct of control), % at 4 µM. 140,000 tested, 1.5% active; in the data active = protection mostly above about 24%, no sharp cut-off; inactive = mostly below about 26%
CYP2C9 activ – human CYP2C9 activators, primary screen, biochemical, luminescence; 96,000 tested, 1.4% active; recombinant CYP2C9, luciferin-H conversion; active compounds read high; factor 1 = untreated enzyme, 0 = blocked; Cytochrome P450 2C9 (Homo sapiens), P11712; activation factor at 5 µM;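 active = activation factor of 2 or more for CYP2C9 at a 5 µM dose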;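 also: 0 = sulfaphenazole-blocked wells and 1 = vehicle-only wells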
Target sequence (P11712 whole entry, looked up): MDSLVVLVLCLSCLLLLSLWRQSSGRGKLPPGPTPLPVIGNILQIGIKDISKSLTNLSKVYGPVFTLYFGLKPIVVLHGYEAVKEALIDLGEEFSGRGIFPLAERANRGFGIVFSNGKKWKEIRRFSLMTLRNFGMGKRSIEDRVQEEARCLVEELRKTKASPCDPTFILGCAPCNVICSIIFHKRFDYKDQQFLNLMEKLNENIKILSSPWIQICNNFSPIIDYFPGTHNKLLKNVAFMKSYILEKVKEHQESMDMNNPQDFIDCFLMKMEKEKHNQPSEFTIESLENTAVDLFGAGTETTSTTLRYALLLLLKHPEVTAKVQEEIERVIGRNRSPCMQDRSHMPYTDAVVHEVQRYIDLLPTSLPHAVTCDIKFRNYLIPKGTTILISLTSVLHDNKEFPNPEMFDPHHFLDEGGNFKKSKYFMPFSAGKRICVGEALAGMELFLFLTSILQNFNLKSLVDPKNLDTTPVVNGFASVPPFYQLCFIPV
CYP2C19 activ – human CYP2C19 activators, primary screen, biochemical, luminescence; recombinant CYP2C19, luciferin-H EGE luminescence; active compounds read high; 0 = fully inhibited enzyme, 1 = untreated enzyme; activation factor at 5 µM; 96,000 tested, under 10 active; AID 1025, 2008;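 active = activation factor of at least 2 at 5 µM in the primary screen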;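 also: 0 = wells with 2.5 mM tranylcypromine and 1 = vehicle-only wells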
CYP2C9 inhib – blockers of cytochrome P450 2C9 activity – biochemical, luminescence, ADME assay, primary screen. P11712. CYP2C9 Supersomes, luciferin-H conversion. AID 777, 2007. 96,000 tested, 20% active. inhibition, % at 5 µM;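 active = blocking of liver enzyme CYP2C9 beyond about 50% at 5 µM, limit read from the data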
The depositor's hits bear a star; · = no result shown.

SMILES	CYP2C19 inhib	Measles CPE	CYP2C9 activ	CYP2C19 activ	CYP2C9 inhib
CCOC(=O)C(NC(=O)c1ccc(Cl)cc1Cl)(Nc1ccc(C)cc1)C(F)(F)F (configuration not stated)	91.0*	2.5	0.9	0.1	14.7
O=C(Nc1cccc(-c2nc3cc(Cl)ccc3o2)c1)C1CCCO1 (configuration not stated)	48.1	18.9	0.3	0.5	71.0*
CCN(CC)S(=O)(=O)c1ccc2oc(C(=O)NCc3ccc(F)cc3)c(C)c2c1	58.2*	0.5	0.4	0.4	59.4*
Cc1ccc(-c2noc(C3CCCN(S(=O)(=O)c4ccc5ccccc5c4)C3)n2)o1 (configuration not stated)	33.2	9.6	1.3	0.7	-31.9
CC(=O)OCC(=O)Nc1ccc(Cl)cc1Cl	8.9	18.4	1	0.9	0.1
COc1cccc(N(CC(=O)NCCSc2ccccc2)S(C)(=O)=O)c1	93.4*	1.0	0.4	0.1	56.0*
Cc1ccc2[nH]c(=O)c(C3C(C#N)=C(N)Oc4c3ccc3cccnc43)cc2c1 (configuration not stated)	-13.8	3.1	0.4	1.1	62.1*
CCC1CCCCN1CCCNC(=O)COc1cc(=O)n(C)c2ccccc12 (configuration not stated)	-4.0	3.8	1	1	3.3
CN(C)/C=C(/C(=O)c1ccc(Cl)cc1Cl)S(=O)(=O)c1ccccc1	14.3	6.0	0.4	0.9	62.8*
Cc1c(C(=O)O)[nH]c2c1C(=O)CC(c1ccccc1)C2 (configuration not stated)	-16.2	7.2	1.1	1.2	-7.6
COc1cccc(C(=O)Nc2cc3c(cc2Cl)OCCCO3)c1	·	29.4	·	·	·
CCCCCCP(=O)(O)c1ccccc1	-6.9	34.6	1	1.1	-0.3
C=CCOC(=O)C(C#N)c1nc2ccccc2nc1N1CCC(C(=O)OCC)CC1 (configuration not stated)	26.1	6.1	0.4	0.7	56.0*
CCC(CC)C(=O)Nc1cccc(C(=O)Nc2ccc3c(c2)OCO3)c1	84.0*	2.8	0.1	0.2	87.8*
CC(NC(=O)c1ccccc1NS(C)(=O)=O)c1ccccc1 (configuration not stated)	61.7*	18.4	0.3	0.4	73.1*
CCCCC(=O)Nc1nc(C)c(-c2csc(Nc3ccccc3OC)n2)s1	9.7	11.6	0.6	0.9	40.8
CCOC(=O)COn1c(=O)c(=O)n(O)c2ccccc21	99.2*	2.4	0.1	0	89.9*
Cc1ccc(NC(=O)CCCN2C(=O)c3cccc4cccc(c34)C2=O)cc1	·	13.2	·	·	·
COc1ccccc1NS(=O)(=O)c1ccc2oc(SC3CCOC3=O)nc2c1 (configuration not stated)	52.6*	2.9	0.6	0.5	40.4
COc1ccc2cc(C(c3nnnn3Cc3ccc(F)cc3)N3CCCCCC3)c(=O)[nH]c2c1 (configuration not stated)	5.7	23.1	0.9	0.9	11.0
COC(=O)c1c(-c2ccc(F)cc2)csc1NC(=O)c1ccco1	17.0	3.4	0.4	0.8	63.7*
Cc1ccsc1C(=O)Nc1nnc(-c2ccco2)o1	0.3	6.9	0.4	1	57.1*
CCOC(=O)C1CCCN(C(=O)c2ccc(CS(=O)(=O)Cc3ccccc3C)o2)C1 (configuration not stated)	31.0	10.9	0.6	0.7	36.8
CN(C)c1ccc(CNc2ccc3c(c2)ncn3C)cc1	69.8*	5.0	1	0.3	1.8
COc1ccccc1C1(O)CCN(C(=O)c2cccs2)CC1	18.2	18.2	0.5	0.8	54.1*
SMILES	CYP2C19 inhib	Measles CPE	CYP2C9 activ	CYP2C19 activ	CYP2C9 inhib
CCOC(=O)c1ccc(Oc2nc(NC(C)(C)C)nc(N(C)C)n2)cc1	84.0*	2.5	0.1	0.2	87.5*
O=C(OCC(=O)N1CCN(C(=O)c2ccco2)CC1)c1ccccc1O	45.8	10.7	0.3	0.5	71.9*
O=C(Nc1nncs1)Oc1ccccc1	-11.1	9.6	1.1	1.1	-9.2
CCC1CCCCN1C(=O)COC(=O)c1n[nH]c2ccccc12 (configuration not stated)	-3.6	1.8	1	1	-1.3
O=C(CCn1c(=O)[nH]c2ccccc2c1=O)N1CCN(c2ccc(Cl)cc2)CC1	12.8	9.9	0.8	0.9	15.4
CCc1ccccc1NC(=O)CC(c1ccc(OC)cc1)n1cccc1 (configuration not stated)	·	6.3	·	·	·
COc1cc(/C=C(/C#N)c2ccccc2)ccc1Oc1ccc([N+](=O)[O-])cn1	32.5	11.5	0.4	0.7	58.9*
CCOc1ccc2nc(NC(=O)CCn3cccc3)sc2c1	-8.8	9.6	0.8	1.1	15.4
COc1cccc(C(C(=O)NC2CCCCC2)N(C(=O)Cc2cccs2)c2ccc(-n3cnnn3)c(OC)c2)c1 (configuration not stated)	65.0*	4.0	0.7	0.3	30.7
Cc1cc2cc(CN(Cc3ccco3)C(=S)NCC3CCCO3)c(=O)[nH]c2cc1C (configuration not stated)	·	1.6	·	·	·
CN(CC(=O)Nc1nccs1)S(=O)(=O)c1ccc(F)cc1	67.2*	7.5	0.6	0.3	45.0
COc1ccccc1NS(=O)(=O)c1ccc2c(c1)n(C)c(=O)n2C	71.6*	13.3	1	0.3	2.0
Cc1noc(C)c1COC(=O)Cc1ccc(Cl)c(Cl)c1	32.1	39.7*	0.9	0.7	12.4
O=[N+]([O-])c1cccc(/C=N/Nc2nc(C(Cl)(Cl)Cl)nc3ccccc23)c1	·	4.2	·	·	·
CCn1c(=O)cc(SCC(=O)N2CCOCC2)c2ccccc21	-8.8	7.7	2.1*	1.1	-106.9
Cc1nc(N)sc1-c1nnc(SCC(=O)Nc2ccccc2C(F)(F)F)n1C	-18.2	16.6	0.9	1.2	6.1
COc1c(Cl)cc(C(=O)Nc2ccccc2C(=O)O)cc1Cl	4.9	5.0	0.3	1	72.8*
CCC(C(=O)Nc1ccccc1OC)n1c(C(=O)OC)cc2ccsc21 (configuration not stated)	98.3*	12.7	0	0	95.6*
CCn1nccc1C(=O)Nc1ccc(Cl)cc1Cl	63.4*	16.9	0.7	0.4	33.8
COc1ccc2c(=O)c3c(=O)n(Cc4ccco4)c(C(C)C)nc3oc2c1	·	9.4	·	·	·
CC(=O)Nc1nonc1NC(=O)CSc1ncn[nH]1	4.5	19.0	0.8	1	17.8
Cc1cccc2cc(CN(Cc3ccco3)C(=O)c3cccs3)c(=O)[nH]c12	7.4	5.7	0.9	0.9	9.5
COc1ccc(C2/C(=C(\O)c3ccc(OC)c(Cl)c3)C(=O)C(=O)N2CCN(C)C)cc1 (configuration not stated)	-24.7	4.8	1.3	1.2	-26.1
CCCN1Cc2cccc(C(=O)Nc3ccc(C)cc3)c2C1=O	0.3	10.2	0.9	1	13.9
CSCCC(N=Cc1c(O)n(-c2ccc(F)cc2)c(=O)[nH]c1=O)C(=O)O (configuration not stated)	-3.2	9.2	1	1	-4.0
